31 compounds from PubChem BioAssay (NCI) can be followed below.

Structures are written as SMILES. About 83,000 compounds went through this panel and 20% of them were active in at least one assay; those are over-represented in the sample as a whole.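 Method: cells in 96-well plates; compound added at one concentration; 48 h incubation; percent growth measured; values under 10 scored active.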 Values without a mark were called inactive. Active and inactive are the calls of the source.

The test relates to OVCAR-8 ovarian. Put plainly: NCI-60 one-dose screen, 48 h (100 = growth as untreated, 0 = no growth, -100 = all killed). The settings on record: 10 µM unless noted.
Turning to `CCN(CC)CCN1C(=O)c2cccc3c(/C=C/CN4C(=O)c5cccc6cccc(c56)C4=O)ccc(c23)C1=O`, the growth is 92.1%.
`CCN1CCN(C(=O)[C@]23CC[C@@H](C)[C@H](C)[C@@H]2C2=CC[C@@H]4[C@@]5(C)C/C(=C/c6cccnc6)C(=O)C(C)(C)[C@@H]5CC[C@@]4(C)[C@]2(C)CC3)CC1`: the growth is 32.6%.
As for `COc1ccc(C2CC(c3cc(OC)c(OC)c(OC)c3)=NO2)cc1OCCCCOc1cc2c(cc1OC)C(=O)N1CCC[C@H]1C=N2` (stereo partly specified), the growth was 26.1%.
The value for `Cn1c(=O)c2[nH]c(SCC(=O)Nc3ccc(C(=O)/C=C/c4ccccc4Cl)cc3)nc2n(C)c1=O` was 95%; that for `CC1(C)N=C(N)N=C(N)N1c1cccc(CCc2ccccc2)c1` was 52.6%.
Consider `O=C1c2ccccc2C(=O)c2c1c(C(=O)NCc1ccccc1)c1ccccn21`, for which the growth was 93.9%.
The value for `CC1C(/C=N/NC(N)=S)C(C#N)(C#N)C1(C#N)C#N` (stereo unspecified) was 101%; that for `NS(=O)(=O)c1ccc(-c2cc(-c3nnc(SCC(=O)Nc4ccc(C(=O)/C=C/c5ccc(Cl)cc5)cc4)n3-c3ccccc3)c3ccccc3n2)cc1` was 89.9%.
Consider `CC1(C)CC[C@]2(C(=O)N[C@H](CO)Cc3ccccc3)CC[C@]3(C)C(=CC[C@@H]4[C@@]5(C)CCCNC(C)(C)[C@@H]5CC[C@]43C)[C@@H]2C1`, for which the growth is 97%.
The value for `CCCCNc1cc(-c2cn[nH]c2-c2cc(C)cc(OC)c2)nc(-c2cccnc2)n1` was 80.2%; that for `C/C(=N\O)[C@@H]1CC[C@]2(CO)CC[C@]3(C)[C@H](CC[C@@H]4[C@@]5(C)CCCNC(C)(C)[C@@H]5CC[C@]43C)[C@@H]12` was 91.2%; that for `CN(C)CCCC1(c2ccc(F)cc2)OCc2cc(-c3cc4ccccc4s3)ccc21` (stereo unspecified) was 7.22% (active).
With `C=C(C)[C@@H]1CCC[C@]2(C(=O)O)CC[C@]3(C)[C@@H](CC[C@@H]4[C@@]5(C)C/C(=C/c6ccncc6)C(=O)C(C)(C)[C@@H]5CC[C@]43C)[C@@H]12` the figure was 24.9%.
As for `C=Cc1cnc(Nc2ccc(OC)cc2)nc1NCCCNC(=O)C1CCC1`, the growth was 49.2%.
Turning to `Cc1ccc(CNc2ccc3nc(CCC(C)C)[nH]c3c2)cc1`, the growth is 89.9%.
With `O=c1ccc(=O)n(-c2nc(-c3ccc([N+](=O)[O-])cc3)cs2)[nH]1` the figure was 102%; with `CC(=O)OC(c1ccccc1)C1CCOC1=O` (stereo unspecified), 104%.
For the compound `Cc1ccc(-c2csc(N(C(=O)N3CCN(c4cc5c(cc4F)c(=O)c(C(=O)O)cn5C4CC4)CC3)c3ccccc3)n2)cc1`, the growth is 15.6%.
Consider `CCN1CCN(CC(=O)Nc2nc3ccc(NCc4ccc(F)cc4)cc3s2)CC1`, for which the growth is 95.6%.
With `CCOC(=O)c1c(C)nc2c(c1N)CC(=O)N2Cc1ccc(OC)cc1` the figure was 13.6%; with `CCNC(=O)Oc1ccc(/C(=C(/C)Cc2ccc(OC)cc2)c2ccc(OCCN3CCCCC3)cc2)cc1`, 81.8%; with `C=C(C)[C@@H]1CCC[C@]2(C(=O)N3CCN(C)CC3)CC[C@]3(C)[C@@H](CC[C@@H]4[C@@]5(C)CC/C(=N\NC(=O)c6ccncc6)C(C)(C)[C@@H]5CC[C@]43C)[C@@H]12`, 96.7%.
The value for `CCCCCCCCCCCCCOC(=O)c1c(C)[nH]c(/C=C2\N=C(c3ccc[nH]3)C=C2OC)c1C` was 18.3%; that for `COc1cccc(/C=C/C(=O)c2cccc(Nc3nc(Nc4ccccc4)nc(Nc4ccccc4)n3)c2)c1` was 77.7%.
Consider `O=C(C1CCCCC1)[C@@H]1[C@]2(C(=O)NC3CCCCC32)[C@@H]2CCCN2[C@@]12C(=O)NC1CCC(Cl)CC12` (stereo partly specified), for which the growth is -64.3% [100 µM] (active).
Regarding `N#C/C(=C\c1ccc(-c2cccc(C(F)(F)F)c2)o1)c1ccccc1`, the growth was 101%.
The value for `COc1cc(C(=O)n2nc(N3CCOCC3)c3cc(-n4cccc4)ccc32)cc(OC)c1OC` was 64%; that for `COC(=O)c1c2c(c(C)[n+]([O-])c1C)C(=O)C(NCc1ccc(OC)cc1)=CC2=O` was -15.2% (active).
As for `CC1=C(CCC(C)NCc2ccc(OCCCN3CCCCC3)cc2)C(C)(C)CCC1` (stereo unspecified), the growth is -45.4% (active).
With `CN1CCN(CCCOc2cccc3nc(Nc4ccc(F)c(F)c4)ccc23)CC1` the figure was 24.5%; with `CC1(C)CC[C@]23CC[C@]4(C)[C@H](CC[C@@H]5[C@@]6(C)C/C(=C/c7ccncc7)C(=O)C(C)(C)[C@@H]6CC[C@]54C)[C@H]2[C@H]1OC3`, 75.1%.
